Measurements: PubChem BioAssay AID672 (University of Pittsburgh Molecular Library Screening Center, 2007)
The other results are listed elsewhere or left out. Unmarked numbers belong to inactive results. No rule for the calls is given here.

Test: H2O2 generation by compounds in DTT – biochemical, probe assessment, artefact control, dose response (AID 672)
Conditions: Redox cycling H2O2 generation, phenol red/HRP

CCc1ccc(NC(=O)CSc2nc3ccccc3c(=O)n2CCN2CCOCC2)cc1
EC50: > 50 µM
